In PubChem BioAssay AID1159580 (chemical genetic matrix, 2015):
Values joined by “and” are separate entries in the source; they are usually repeats but may differ in a detail not shown here. Equal values may be shown once. The campaign covered roughly 5,500 compounds. About 2,000 (36%) were called active. Roughly 18% stayed inconclusive and do not appear here. Cut-off read from the data, not from the text of the source: active = normalized growth mostly below about 0.91 (no sharp cut-off); inconclusive = no clear call, values can overlap the other calls; inactive = mostly above about 0.92. This is one part of the list.

Assay: chemical genetic growth profiling, strain panel (AID 1159580);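 note: tested at 20 µM; growth read once vehicle control cultures reached saturation at 30 °C; 1 = growth at the plate median or of vehicle wells; lower values mean less growth of the strain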
Settings: S. cerevisiae deletion strains, growth OD

Measured: normalized growth

C#C[C@]1(O)CCC2C3CCC4=CC(=O)CC[C@@H]4C3CC[C@@]21C (some centres undefined)
inactive: locus YAL021C, strain ccr4, active compounds read low 0.973 | locus YAL026C, strain drs2, active compounds read low 0.967 | locus YAL030W, strain snc1, active compounds read low 0.987 | locus YBL061C, strain skt5, active compounds read low 0.989 | locus YBR009C, strain hhf1, active compounds read low 0.985 | locus YBR021W, strain FUR4, active compounds read low 0.978 | locus YBR023C, strain chs3, active compounds read low 0.987 | locus YBR171W, strain sec66, active compounds read low 0.969 | locus YBR229C, strain ROT2, active compounds read low 0.997 | locus YBR231C, strain swc5, active compounds read low 1 | locus YBR279W, strain paf1, active compounds read low 0.994 | locus YCL011C, strain gbp2, active compounds read low 0.984 | locus YCL016C, strain dcc1, active compounds read low 1 | locus YCL029C, strain bik1, active compounds read low 0.984 | locus YCL061C, strain MRC1, active compounds read low 0.977 | locus YCL069W, strain vba3, active compounds read low 0.968 | locus YCR088W, strain abp1, active compounds read low 0.982 | locus YDL005C, strain med2, active compounds read low 0.962 | locus YDL035C, strain GPR1, active compounds read low 0.98 | locus YDL040C, strain nat1, active compounds read low 0.984 | locus YDL074C, strain BRE1, active compounds read low 0.988 | locus YDL101C, strain DUN1, active compounds read low 0.995 | locus YDL134C, strain PPH21, active compounds read low 0.975 | locus YDL185W, strain tfp1, active compounds read low 0.98 | locus YDL192W, strain arf1, active compounds read low 0.978 | locus YDR001C, strain nth1, active compounds read low 0.981 | locus YDR069C, strain doa4, active compounds read low 0.972 | locus YDR101C, strain arx1, active compounds read low 0.97 | locus YDR137W, strain rgp1, active compounds read low 0.892 | locus YDR150W, strain NUM1, active compounds read low 1.01 | locus YDR159W, strain sac3, active compounds read low 0.981 | locus YDR162C, strain NBP2, active compounds read low 0.932 | locus YDR195W, strain ref2 1.01 | locus YDR297W, strain sur2, active compounds read low 0.993 | locus YDR318W, strain mcm21, active compounds read low 0.974 | locus YDR334W, strain swr1, active compounds read low 0.977 | locus YDR335W, strain msn5, active compounds read low 0.98 | locus YDR388W, active compounds read low 0.975 | locus YDR392W, strain spt3, active compounds read low 0.801 | locus YDR502C, strain sam2, active compounds read low 0.957 | locus YEL003W, strain gim4, active compounds read low 0.97 | locus YEL037C, strain rad23, active compounds read low 0.966 | locus YEL061C, strain CIN8 (second series), active compounds read low 0.967 | locus YEL061C, strain CIN8, active compounds read low 0.995 | locus YER015W, strain faa2, active compounds read low 0.974 | locus YER016W, strain bim1, active compounds read low 0.98 | locus YER110C, active compounds read low 0.982 | locus YER111C, strain swi4, active compounds read low 0.988 | locus YER155C, strain BEM2 (second series), active compounds read low 0.981 | locus YER155C, strain BEM2, active compounds read low 0.999 | locus YER167W, strain BCK2, active compounds read low 0.991 | locus YFR010W, strain ubp6, active compounds read low 0.979 | locus YGL078C, strain dbp3, active compounds read low 0.979 | locus YGL086W, strain mad1, active compounds read low 0.991 | locus YGL167C, strain pmr1, active compounds read low 0.972 | locus YGL173C, strain kem1, active compounds read low 0.969 | locus YGL227W, strain vid30, active compounds read low 0.984 | locus YGL240W, strain doc1, active compounds read low 0.988 | locus YGL248W, strain PDE1, active compounds read low 0.998 | locus YGL253W, strain hxk2, active compounds read low 0.982 | locus YGR135W, strain pre9, active compounds read low 0.986 | locus YGR229C, strain SMI1, active compounds read low 0.948 | locus YGR252W, strain gcn5, active compounds read low 0.978 | locus YHR013C, strain ard1, active compounds read low 0.993 | locus YHR027C, strain rpn1, active compounds read low 0.981 | locus YHR030C, strain SLT2, active compounds read low 1 and 0.925 | locus YHR079C, strain IRE1 (second series), active compounds read low 0.983 | locus YHR079C, strain IRE1, active compounds read low 0.95 | locus YHR094C, strain hxt1, active compounds read low 0.981 | locus YHR129C, strain ARP1, active compounds read low 1.01 | locus YHR142W, strain chs7, active compounds read low 0.952 | locus YHR200W, strain rpn10, active compounds read low 0.986 | locus YIL066C, strain RNR3, active compounds read low 0.99 | locus YIL073C, strain SPO22, active compounds read low 0.9 | locus YIL125W, strain kgd1, active compounds read low 0.986 | locus YIR030C, strain dcg1, active compounds read low 0.984 | locus YJL092W, strain hpr5, active compounds read low 0.976 | locus YJL095W, strain BCK1 (second series), active compounds read low 0.99 | locus YJL095W, strain BCK1, active compounds read low 0.932 and 0.954 | locus YJL115W, strain asf1, active compounds read low 0.975 | locus YJL129C, strain trk1, active compounds read low 0.919 | locus YJL134W, strain LCB3, active compounds read low 0.995 | locus YJL154C, strain vps35, active compounds read low 0.965 | locus YJL164C, strain tpk1, active compounds read low 0.976 | locus YJL166W, strain qcr8, active compounds read low 0.992 | locus YJL168C, strain set2, active compounds read low 0.984 | locus YJL187C, strain SWE1 (second series), active compounds read low 0.991 | locus YJL187C, strain SWE1, active compounds read low 0.983 | locus YJR043C, strain POL32, active compounds read low 1.01
